# Measurements as given in PubChem BioAssay AID448 (National Center for Advancing Translational Sciences (NCATS), 2006).
# Where “and” joins values, the source holds several entries; their conditions need not be identical. Identical values can stand only once. Screen size: about 65,000 compounds; about 45 (0.07%) were called active. These entries were drawn from the full list. Values without a mark were called inactive. The call rests on the fitted dose curve.
# Tested on: Schistosoma mansoni peroxiredoxin 2 (Prx2)
# Experiment: Schistosoma Mansoni Peroxiredoxins (Prx2)
# Conditions: S. mansoni Prx2 activity coupled to TGR/GSH (TGR is thioredoxin glutathione reductase), NADPH fluorescence loss, qHTS
# Description: NIH Molecular Libraries Screening Centers Network [MLSCN]
# NIH Chemical Genomics Center [NCGC]
# David Williams [Illinois State University]
# Schistosoma mansoni, a causative agent of schistosomiasis, resides in the bloodstream of their host up to 30 years without being eliminated by the host immune attack. One proposed survival mechanism is the production of an antioxidant "firewall" that neutralizes the oxidative assault of the host's immune attack. Schistosoma mansoni peroxiredoxins (Prx) are important parasite antioxidant proteins that play a crucial role in redox balance mechanisms. […] First, the proteins are essential for the parasite survival. […] Third, the protein(s) is amenable for study at the molecular level and can be produced in bacteria in large quantities, in soluble and active form. Inhibition of Prx activity was screened in a coupled-enzyme format with reducing equivalents being transferred from NADPH to […] intermediate via thioredoxin/glutathione reductase (TGR)-catalyzed reaction, then from thioredoxin to hydrogen peroxide via Prx-catalyzed electron transfer. A decrease in the fluorescence intensity of NADPH was used to measure the enzyme activity. Purified S. mansoni TGR and Prx were provided by Professor David L. Williams, Illinois State University.
# NCGC Assay Protocol Summary:
# 100 mM phosphate buffer, pH 7.4, 10 mM EDTA, 0.01% Tween-20.
# 100 uM NADPH/25 nM TGR/700 uM GSH/50 nM Prx2 mixture in columns 1, 2, 5-48. Titration of control potassium antimonyl tartrate (PAT, from 1 mM, then 1:5) pin-transferred to lower half of column 2. Column 1 and upper half of column 2 are neutral (100% activity).
# Three uL of reagents were dispensed to 1536-well Greiner black plates. Compounds and controls (20 nL) were transferred via Kalypsys PinTool. The plates were incubated for 15 min at room temperature, and then a 1 uL aliquot of 400 uM NADPH/700 uM GSH was added, immediately followed by a 1uL aliquot of 2.5 mM H2O2 (to start the reaction). The plate was transferred to ViewLux (Perkin-Elmer) High-throughput CCD imager where kinetic measurements (every 30 sec, for a total of 8 min) of NADPH fluorescence were taken using 365 nm excitation/450 nm emission filter set. During dispense, enzyme-containing reagent bottles were kept submerged into 4 deg C water bath to minimize degradation.
# Keywords: NIH Roadmap, MLSCN, MLI, MLSMR, David Williams, Peroxyredoxin, Schistosoma mansoni, prx2, prx, , qHTS, NCGC
# Potency means the concentration at half of the fitted maximal effect.
row,SMILES,Potency
1,CCNc1ncc2nc(CCc3ccccc3)c(=O)n(-c3ccc(OC)cc3)c2n1,> 57 µM
2,Oc1c(Br)cc(CN(Cc2cc(Br)c(O)c(Br)c2)C2CCCCC2)cc1Br,> 57 µM
3,COc1ccc(-n2c(=O)c(C)nc3cnc(N4CCOCC4)nc32)cc1,> 57 µM
4,C[C@@H](N)[C@@H](C)Cc1ccccc1,> 57 µM
5,CN1CCN2c3ccccc3Cc3ccccc3[C@@H]2C1,> 57 µM
6,CNc1nc(-c2ccccc2OC)nc2ccccc12,> 57 µM
7,O=C(Nc1ccccc1)N[C@H]1C[C@H](C(=O)O)Nc2cc(Cl)cc(Cl)c21,> 57 µM
8,COc1ccc(C(=O)N/N=C2/C(=O)c3c(C)cc(C)cc3CC2(C)C)cc1,> 57 µM
9,N#Cc1cc2[nH]c(=O)c(=O)[nH]c2cc1[N+](=O)[O-],> 25.6 µM
10,c1cncc(CNc2ccnc(-c3ccc4c(c3)OCO4)n2)c1,> 57 µM
11,O=C(c1csnn1)N1CCC2(CCN(Cc3nccs3)CC2)CC1,> 57 µM
12,COCCNc1ncnc2ccc(-c3ccccc3CN(C)C)cc12,> 57 µM
13,O=c1c(-c2ccc(F)cc2)nc2cnc(N3CCOCC3)nc2n1-c1ccccc1,> 11.4 µM
14,CC(=O)/C(=N\N=C(N)N)c1ccccc1,> 57 µM
15,COCCn1c(=O)c(-c2ccccc2)nc2cnc(N3CCOCC3)nc21,> 57 µM
16,CN(C)c1ncc2nc(-c3ccc(F)cc3)c(=O)n(Cc3ccc(F)cc3)c2n1,> 57 µM
17,O=C1NC(=O)[C@@](Cc2ccccc2)(c2cccnc2)N1,> 57 µM
18,N#Cc1cccc(-c2ccc3ncnc(NCc4cccs4)c3c2)c1,> 57 µM
19,O=C(Oc1ccc2c(c1)CN(Cc1ccccc1)CO2)c1ccccc1,> 57 µM
20,O=C(O)c1nn(-c2ccc(Cl)cc2)c2c1C(=O)c1ccccc1C2=O,> 57 µM

row,SMILES,Potency
1,O=C(O)c1c(Br)c(Br)c(Br)c(Br)c1C1c2ccc(O)cc2Oc2cc(O)ccc21,> 57 µM
2,c1ccc2c(Nc3ccncc3)nc(-c3ccc4c(c3)OCO4)nc2c1,> 57 µM
3,CCON=C1C(C)(C)C(C)(C)C(C)(C)C1(C)C,> 57 µM
4,Cc1ccc(-c2nn(CC(C)(C)C)c3ncnc(N)c23)cc1,> 57 µM
5,CN/C(=C\[N+](=O)[O-])NCCSCc1csc(CN(C)C)n1,> 57 µM
6,c1ccc2nc(C3=NCCN3)cnc2c1,> 57 µM
7,Cc1[nH]c(N)nc(=S)c1CCCNc1ccccc1,> 57 µM
8,COc1ncc2nc(-c3ccc(Cl)cc3)c(=O)n(C)c2n1,> 57 µM
9,CCNc1ncc2ncc(=O)n(CCc3ccccc3)c2n1,> 57 µM
10,COc1ccccc1-c1cc(NCc2cccs2)ncn1,> 57 µM
11,O=C(c1csnn1)N1CCC2(CC1)CN(c1ncccn1)C2,> 57 µM
12,COCCn1c(=O)c(-c2cccc(F)c2)nc2cncnc21,> 57 µM
13,Cc1c2c(nc3ccccc13)-c1cccc(=O)n1C2,> 57 µM
14,O=C(c1ccco1)N1CCC[C@@]2(CCN(c3ccccc3)C2)C1,> 57 µM
15,COc1ccc(C(=O)N2CCC3(CC2)CCN(c2ccccn2)CC3)cc1,> 57 µM
16,CN(C)CC/C=C1\c2ccccc2CSc2ccccc21,> 57 µM
17,COc1ccccc1CNc1ncnc2ccc(-c3ccc4c(c3)OCO4)cc12,> 57 µM
18,CC(C)NC(=O)N1CCC2(CC1)CCN(C(=O)c1cccn1C)CC2,> 57 µM
19,COc1ccccc1CNc1ccnc(-c2c(C)noc2C)n1,> 57 µM
20,O=C(c1cnccn1)N1CCC[C@@]2(CCN(Cc3ccncc3)C2)C1,> 57 µM

row,SMILES,Potency
1,COc1ccccc1N1CCN(CCN2C(=O)c3ccccc3C(C)(C)C2=O)CC1,> 57 µM
2,COC(=O)N1CCC2(CCCN(Cc3ccccc3OC)C2)CC1,> 57 µM
3,N#C/C(=C\c1ccc(O)c(O)c1)C(=O)NCc1ccccc1,> 57 µM and > 11.4 µM
4,COc1ccc(Oc2ncc3nc(-c4ccc(F)cc4)c(=O)n(C)c3n2)cc1,> 57 µM
5,O=C(c1csnn1)N1CCC[C@@]2(CCN(c3cccc(-c4ccccc4)c3)C2)C1,> 57 µM
6,Clc1ccc(C=Nc2ccc3c(c2)Cc2ccccc2-3)c(Cl)c1,> 57 µM
7,CC(=O)N1CCC2(CCCN(c3ncccn3)C2)CC1,> 57 µM
8,Cc1ccc(S(=O)(=O)NC(=O)NN2C[C@H]3CCC[C@@H]3C2)cc1,> 57 µM
9,COc1ccc2[nH]cc(CCNc3ncnc4ccc(-c5ccc(C(=O)N(C)C)cc5)cc34)c2c1,> 57 µM
10,N#C/C(=C\c1ccc(O)c(O)c1)C(N)=O,> 57 µM
11,COC(=O)[C@@]1(Cc2ccc(F)cc2)[C@H]2c3cc(C(=O)N(C)C)n(CCc4c[nH]c5ccc(OC)cc45)c3C[C@H]2CN1C(=O)c1ccccc1,> 57 µM
12,CNc1ncnc2ccc(-c3cccc(NS(C)(=O)=O)c3)cc12,> 57 µM
13,Nc1ccc2[nH]cc(CCC(=O)O)c2c1,> 57 µM
14,O=c1c(-c2ccc(F)c(F)c2)nc2cncnc2n1-c1ccccc1,> 57 µM
15,COCCn1c(=O)c(-c2cccs2)nc2cnc(N3CCN(C)CC3)nc21,> 57 µM
16,O=C(O)c1nccnc1C(=O)Nc1ccc(Br)cn1,> 57 µM
17,Cc1nc2cnc(N3CCN(C)CC3)nc2n(CCC#N)c1=O,> 57 µM
18,COc1ccccc1N1CCN(C[C@@H]2CN3C(=O)N(C)c4ccccc4C3=N2)CC1,> 57 µM
19,COC(=O)[C@@]1(Cc2ccc(OC)cc2)[C@H]2c3cc(C(=O)N4CCCC4)n(Cc4ccc(C(F)(F)F)nc4)c3C[C@H]2CN1C(=O)c1ccccc1,> 57 µM
